Experimental data: PubChem BioAssay (NCI)
Values joined by “and” are separate entries in the source; they are usually repeats but may differ in a detail not shown here. Equal entries are not always repeated. The panel holds about 79,000 compounds, 15% with a hit somewhere; the sample as a whole holds those more often. A structure can be active in one record and inactive in another. Active and inactive are the calls of the source. No stated cut-off is given here; in the data, active means growth inhibition above about 70%; inactive means the rest.

Assays:
[1] = NCI Yeast Anticancer Drug Screen. Data for the rad50 strain (AID 155);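 further: 0% = growth of vehicle-only cultures of the same strain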; conditions: S. cerevisiae rad50 strain growth inhibition, stronger effect = higher value
Summary of the method: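 Readout: growth inhibition relative to vehicle-treated cultures. Compound exposure was carried out in a genetically defined yeast strain deficient in DNA damage repair.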

[2] = NCI Yeast Anticancer Drug Screen. Data for the mec2-1 strain (AID 157); conditions: S. cerevisiae mec2-1 strain, stronger effect = higher value
Summary of the method: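 Mutant yeast (mec2-1) grown with compound; growth inhibition relative to vehicle control reported.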

[3] = NCI Yeast Anticancer Drug Screen. Data for the sgs1 mgt1 strain (AID 161);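 further: 0% = growth of cultures given vehicle only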; conditions: S. cerevisiae sgs1 mgt1 strain, stronger effect = higher value
Summary of the method: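 Compounds are added to genetically altered yeast, and growth is compared with cultures given vehicle alone to give percent inhibition.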

[4] = NCI Yeast Anticancer Drug Screen. Data for the cln2 rad14 strain (AID 165);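 further: 0% = growth equal to vehicle treated cultures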; conditions: S. cerevisiae cln2 rad14 strain, stronger effect = higher value
Summary of the method: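 Readout is yeast growth inhibition versus vehicle-treated controls, using a strain with cln2 and rad14 alterations exposed to compound.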

[5] = NCI Yeast Anticancer Drug Screen. Data for the bub3 strain (AID 167); conditions: S. cerevisiae bub3 mutant strain, stronger effect = higher value
Summary of the method: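 Readout: yeast growth inhibition, expressed relative to vehicle-only wells. The test organism is a mutant strain from a panel with lesions in DNA repair or checkpoint genes.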

[6] = NCI Yeast Anticancer Drug Screen. Data for the mlh1 rad18 strain (AID 175); conditions: S. cerevisiae mlh1 rad18 strain growth inhibition, stronger effect = higher value
Summary of the method: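 Genetically defined yeast (DNA repair-deficient) exposed to compounds; growth inhibition determined relative to vehicle.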

[7] = at 5.0 µM (retest, dose inferred, filed as 0.5)
[8] = at 50.0 µM (retest, dose inferred, filed as 5.0)

| SMILES | growth inhibition [1, 7] | growth inhibition [1, 8] | growth inhibition ([1]; at 50.0 µM) | growth inhibition [2, 7] | growth inhibition [2, 8] | growth inhibition ([2]; at 50.0 µM) | growth inhibition [3, 7] | growth inhibition [3, 8] | growth inhibition ([3]; at 50.0 µM) | growth inhibition [4, 7] | growth inhibition [4, 8] | growth inhibition ([4]; at 50.0 µM) | growth inhibition [5, 7] | growth inhibition [5, 8] | growth inhibition ([5]; at 50.0 µM) | growth inhibition [6, 7] | growth inhibition [6, 8] | growth inhibition ([6]; at 50.0 µM) |
| --- | --- | --- | --- | --- | --- | --- | --- | --- | --- | --- | --- | --- | --- | --- | --- | --- | --- | --- |
| CC(=O)OC(OC(C)=O)c1c2ccccc2cc2ccccc12 | 36% (inactive) | 97% (active) | 89.3% (active) | 15% (inactive) | 96% (active) | 93.2% (active) | 27% (inactive) | 97% (active) | 88.9% (active) | 14% (inactive) | 92% (active) | 91.1% (active) | 8% (inactive) | 97% (active) | 85.5% (active) | 23% (inactive) | 97% (active) | 85.7% (active) |
| CC(=O)OCC(=O)[C@H]1CC[C@H]2[C@@H]3CC=C4C[C@@H](O)CC[C@]4(C)[C@H]3CC[C@]12C | 54% (inactive) | 91% (active) | 89.8% (active) | 33% (inactive) | 91% (active) | -5.65% (inactive) | 60% (inactive) | 94% (active) | 48.5% (inactive) | 18% (inactive) | 95% (active) | 55.8% (inactive) | 23% (inactive) | 91% (active) | -17.4% (inactive) | 65% (inactive) | 95% (active) | 81.1% (active) |
| CN(C)c1ccc(/C=C/c2ccc3ccccc3[n+]2C)cc1 | 1% (inactive) | 98% (active) | 53.4% (inactive) | 3% (inactive) | 98% (active) | 99% (active) | 11% (inactive) | 97% (active) | 46.2% (inactive) | 3% (inactive) | 98% (active) | 98% (active) | -9% (inactive) | 99% (active) | 84.2% (active) | -15% (inactive) | 98% (active) | 98.3% (active) |
| CN1CCN(CN2C(=O)C3C4C=CC(C3C2=O)C2C3C(=O)N(CN5CCN(C)CC5)C(=O)C3C42)CC1 (stereo unspecified) | -3% (inactive) | -12% (inactive) | -28.4% (inactive) and -8.45% (inactive) and -17.1% (inactive) | 1% (inactive) | 30% (inactive) | -28.4% (inactive) and 11.8% (inactive) and -15.2% (inactive) | -1% (inactive) | 0% (inactive) | -18.7% (inactive) and 18.9% (inactive) and -32.5% (inactive) | -10% (inactive) | -9% (inactive) | -7.45% (inactive) and 32.5% (inactive) and -40.9% (inactive) | 11% (inactive) | 2% (inactive) | -13.5% (inactive) and -11.5% (inactive) and -76% (inactive) | -1% (inactive) | 18% (inactive) | -4.4% (inactive) and -31.1% (inactive) and -65% (inactive) |
| CCOC(=O)c1ccc(NCc2ccc3ccccc3n2)cc1 | -3% (inactive) | 15% (inactive) | 71.6% (active) | -11% (inactive) | 14% (inactive) | 51.5% (inactive) | -28% (inactive) | 44% (inactive) | 79.4% (active) | -6% (inactive) | 4% (inactive) | 19.1% (inactive) | 11% (inactive) | 55% (inactive) | -11.1% (inactive) | -2% (inactive) | 57% (inactive) | 74.3% (active) |
| Cc1c(Cl)cccc1NC(=O)CC1Sc2ccccc2NC1=O (stereo unspecified) | 23% (inactive) | 83% (active) | -1.35% (inactive) and 51.1% (inactive) | -7% (inactive) | 52% (inactive) | -6.7% (inactive) and 44.2% (inactive) | 2% (inactive) | 38% (inactive) | -22.2% (inactive) and 55% (inactive) | 8% (inactive) | 49% (inactive) | -1.1% (inactive) and 27.8% (inactive) | 4% (inactive) | 83% (active) | 1.6% (inactive) and 49.8% (inactive) | -1% (inactive) | 77% (active) | 6.5% (inactive) and 83% (active) |
| N=S(c1ccccc1[N+](=O)[O-])c1ccccc1[N+](=O)[O-] | 13% (inactive) and 8% (inactive) | 4% (inactive) and 52% (inactive) | 68.2% (inactive) and 54.1% (inactive) | 2% (inactive) and 7% (inactive) | 15% (inactive) and 53% (inactive) | 17.4% (inactive) and 22.4% (inactive) | -24% (inactive) and 32% (inactive) | 39% (inactive) and 77% (active) | 69.5% (inactive) and 75.5% (active) | 8% (inactive) and 6% (inactive) | 9% (inactive) and 49% (inactive) | 25.3% (inactive) and 61.9% (inactive) | -7% (inactive) and 2% (inactive) | -6% (inactive) and 73% (active) | 36.9% (inactive) and 26.8% (inactive) | -14% (inactive) and 20% (inactive) | -1% (inactive) and 83% (active) | 79.8% (active) and 76.3% (active) |
